# Screening data (PubChem)
# Glyco luc inh: blocks N-linked glycosylation in D54 reporter cells; AID 588692; reporter increase, % at 12.5 µM; D54 ERlucT glycosylation luciferase reporter, 24 h; percent of 100 nM tunicamycin response; actives 0.23% (n = 360,000);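 active means mean luciferase reporter signal, scaled so untreated is 0 and the glycosylation-blocking control 100, at or above a set limit in every replicate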;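 further: luciferase carries N-glycosylation sites so blocking glycosylation raises the light; 0% = median of neutral control wells and 100% = median of 100 nM tunicamycin wells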
# ABCB6 inh MLPCN: human ABCB6 transporter inhibition; K562-ABCB6 porphyrin accumulation, flow cytometry, 1 h; stronger effect = lower value; fluorescence ratio to DMSO, % at 10 µM; actives 0.19% (n = 360,000); AID 602162;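 active means fluorescence ratio to DMSO below 75%, the collection mean minus 3 SD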;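 further: signal is porphyrin accumulated inside mitochondria; 100% equals median channel fluorescence of DMSO control wells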
# Target sequence (Q9NP58 whole entry, looked up): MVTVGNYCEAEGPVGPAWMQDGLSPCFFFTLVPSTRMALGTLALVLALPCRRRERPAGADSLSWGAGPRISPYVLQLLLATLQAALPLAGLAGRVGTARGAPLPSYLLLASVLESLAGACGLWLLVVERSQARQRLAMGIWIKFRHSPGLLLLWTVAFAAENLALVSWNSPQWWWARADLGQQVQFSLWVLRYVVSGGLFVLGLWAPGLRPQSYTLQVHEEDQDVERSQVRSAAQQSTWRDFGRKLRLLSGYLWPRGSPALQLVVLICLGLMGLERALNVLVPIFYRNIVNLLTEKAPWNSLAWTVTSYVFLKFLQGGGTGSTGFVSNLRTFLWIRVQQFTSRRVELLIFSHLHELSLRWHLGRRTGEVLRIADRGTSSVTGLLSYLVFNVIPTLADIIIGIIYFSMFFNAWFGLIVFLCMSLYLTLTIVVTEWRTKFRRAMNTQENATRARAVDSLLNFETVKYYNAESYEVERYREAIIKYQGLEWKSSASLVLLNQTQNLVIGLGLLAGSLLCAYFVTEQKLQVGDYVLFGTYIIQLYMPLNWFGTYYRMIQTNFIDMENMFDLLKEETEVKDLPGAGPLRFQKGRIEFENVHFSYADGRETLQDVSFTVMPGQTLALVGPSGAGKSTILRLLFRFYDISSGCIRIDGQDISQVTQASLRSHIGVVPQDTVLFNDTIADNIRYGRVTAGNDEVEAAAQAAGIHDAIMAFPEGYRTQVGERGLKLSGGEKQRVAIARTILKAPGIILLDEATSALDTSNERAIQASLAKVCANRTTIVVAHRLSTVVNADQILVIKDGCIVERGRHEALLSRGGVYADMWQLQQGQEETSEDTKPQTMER
# Vif inh: HIV Vif inhibition; HEK293T cells, Vif self-association by quenched fluorescence, imaging, 24 h; inhibition, % at 7.49 µM; actives 0.35% (n = 340,000); AID 602346; in the data active means inhibition above about 50%, passing the limit was not always enough
# Myeloid diff MLP: myeloid differentiation induction. ER-HoxA9 myeloid progenitors, lysozyme-GFP differentiation, flow cytometry. calls only at 10 µM. actives 1% (n = 360,000). AID 624256;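 active means normalized GFP-positive differentiation at or above the plate's own cutoff, the solvent-only control mean plus 3 SD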;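 further: cells exposed to compound for four days before flow analysis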
# RAD54 branch: inhibitors of human RAD54 branch migration. Q92698. RAD54 Holliday junction branch migration, FAM/BHQ fluorescence. inhibition, % at 10.4 µM. AID 602329. actives 0.14% (n = 360,000);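 active means mean normalized replicate activity at least 40 and at least half of replicates scoring 40 or more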;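 further: 0% = median of neutral control wells and 100% = median of positive control wells; inhibitors cause a drop in the FAM fluorescence signal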
# Myeloid diff: promotes myeloid progenitor differentiation; AID 651706; shares compounds with Myeloid diff MLP; calls only; actives 2% (n = 2,300); ER-HoxA9 myeloid progenitors, GFP/Mac1 double-positive flow;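 active means share of green or green-and-red cells above 9 and 9% in run 1 or 4 and 3% in run 2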
# GFP autofluor: compound fluorescence in myeloid differentiation counter-screen | ER-HoxA9 myeloid progenitors, no estrogen, GFP autofluorescence flow cytometry; vehicle wells 0%, positive control 100% | shares compounds with Myeloid diff MLP | actives 7.4% (n = 2,300) | AID 651707 | fluorescence response, % (no concentration beside the values);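 active means over 5% cells positive for green fluorescent reporter, or over 2% positive for both it and APC stain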;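 further: range taken on the double positive population between DMSO and positive control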
# * marks the source's active call; other numbers are inactive results; i = inactive; ? = inconclusive; nt = no result shown; + = active, no number. In the library only some 1.6% were active in any assay of this set; here they are far more common.
SMILES,Glyco luc inh,ABCB6 inh MLPCN,Vif inh,Myeloid diff MLP,RAD54 branch,Myeloid diff,GFP autofluor
COc1ccc(C(=O)Nc2nccs2)cc1OC,3,91,-9,+,11,i,0
CC(OC(=O)/C=C/c1ccc2ccccc2n1)C(=O)Nc1ccc(S(N)(=O)=O)cc1 (stereo unspecified),0,99,19,i,-2,i,0
Cc1ccc(S(=O)(=O)NCc2ccco2)cc1C(N)=O,0,106,-1,+,nt,i,0
Cc1ccc(/C=N/NC(=O)CNC(=O)COc2ccc(Cl)cc2)o1,2,96,3,+,nt,i,0
O=c1cc(-c2ccccc2)oc2cc(O)ccc12,0,97,-2,i,4,nt,nt
CO[C@@H]1CN(C)C(=O)c2ccc(NC(=O)c3nc4ccccc4s3)cc2OC[C@@H](C)NC[C@H]1C,nt,nt,nt,nt,24,nt,nt
COc1cc2c(cc1N/C=C(\C#N)c1nc(-c3ccc(F)cc3)cs1)oc1ccccc12,0,114,0,+,nt,i,7.2*
O=C(C[C@@H]1CC[C@@H]2[C@H](COC[C@@H](O)CN2C(=O)Nc2ccc(C(F)(F)F)cc2)O1)NC1Cc2ccccc2C1,nt,nt,nt,nt,5,nt,nt
Cc1nc2c(oc3ccccc32)c(=O)o1,0,99,?,+,3,i,0
O=C(Nc1ccc(F)cc1)Nc1ccc2c(c1)[C@H]1C[C@@H](CC(=O)N3CCCCC3)O[C@H](CO)[C@H]1O2,nt,nt,nt,nt,-13,nt,nt
CN(C(=O)c1cccc(NC(=O)Cc2ccc(NC(=O)C3CCN(C(=O)C4CC4)CC3)cc2)c1)C1CCCCC1,-2,102,-10,i,-5,i,0
CCCCN1/C(=C/c2cccc[n+]2C)Sc2cc(NC(C)=O)ccc21,1,133,20,i,13,nt,nt
C[C@@H](NC(=O)C[C@@H]1C=C[C@H](NC(=O)Nc2ccc3c(c2)OCO3)[C@@H](CO)O1)c1ccccc1,nt,nt,nt,nt,4,nt,nt
CC(Oc1ccccc1F)C(=O)NNC(=O)CCS(=O)(=O)c1ccccc1Cl (stereo unspecified),1,105,-14,i,4,nt,nt
CCCCn1c(=O)[nH]c2c(oc3ccccc32)c1=O,4,106,-14,+,-7,i,0
O=C(NCC(=O)N(Cc1ccco1)C(C(=O)NC1CCCCC1)c1ccncc1)c1cccs1 (stereo unspecified),1,94,-4,i,-7,nt,nt
O=C(/C=C/c1ccc([N+](=O)[O-])cc1)c1ccco1,3,98,4,i,-8,nt,nt
Cc1ccccc1N1CCN(S(=O)(=O)CC23CCC(CC2=O)C3(C)C)CC1 (stereo unspecified),-2,88,-10,i,-6,nt,nt
C[C@@H]1CN([C@@H](C)CO)S(=O)(=O)c2ccc(-c3ccncc3)cc2O[C@H]1CN(C)C(=O)c1cccc(F)c1,nt,nt,nt,nt,6,nt,nt
CCC(=O)N1C[C@@H](C)[C@@H](OC)CN(C)C(=O)c2ccc(NC(=O)c3cnccn3)cc2OC[C@@H]1C,nt,nt,nt,nt,-3,nt,nt
CCN(CC)C(=O)c1cccc(-c2csc(C(O)c3ccccc3)n2)c1 (stereo unspecified),1,103,-13,i,-15,nt,nt
Cc1cc(C(=O)Nc2ccc3c(c2)C(=O)N(C)[C@@H]2CC[C@H](CC(=O)NCC(F)(F)F)O[C@@H]2CO3)no1,nt,nt,nt,nt,2,nt,nt
Cc1ccc2nc(NC(=O)C3=NN(c4ccccc4)C(=O)CC3)sc2c1,1,109,3,i,nt,nt,nt
CCOc1ccc(-n2c(COc3ccc(C)cc3)nnc2SCC(N)=O)cc1,0,97,-7,i,-6,i,0
CO[C@H]1CN(C)C(=O)c2ccc(NC(C)=O)cc2OC[C@@H](C)N(C(=O)c2cccnc2)C[C@@H]1C,nt,nt,nt,nt,-7,nt,nt
Cc1ccc(-c2nnc(N(C)C(=O)c3cccnc3)s2)cc1,-2,97,2,i,nt,i,0
COc1cccc(-c2nc(NC(C)(C)C)c3ccccc3n2)c1O,-2,92,-9,i,8,nt,nt
Cc1nc(NC(=O)c2ccc(Br)s2)sc1C(=O)N(C)C,-3,103,4,i,nt,i,0
COc1ccccc1-c1ccc([C@@H]2[C@@H](C#N)N(C(=O)C3CC3)[C@@H]2CO)cc1,nt,nt,nt,nt,-2,nt,nt
